Here are results for 29 molecules from the supplement of paper PMC12632987.

Whole data set: some 1,800 sequences, median “median log2 fold change of GCK-ALFA target abundance (FLAG IP / Myc IP barcode read proportion)” near 0.14, cut for the lowest 2% near -0.84. The entries come from a sample that favours the lowest values as a whole.

To fix the notation:
T1: TRAF2, Q12933
T1 chain: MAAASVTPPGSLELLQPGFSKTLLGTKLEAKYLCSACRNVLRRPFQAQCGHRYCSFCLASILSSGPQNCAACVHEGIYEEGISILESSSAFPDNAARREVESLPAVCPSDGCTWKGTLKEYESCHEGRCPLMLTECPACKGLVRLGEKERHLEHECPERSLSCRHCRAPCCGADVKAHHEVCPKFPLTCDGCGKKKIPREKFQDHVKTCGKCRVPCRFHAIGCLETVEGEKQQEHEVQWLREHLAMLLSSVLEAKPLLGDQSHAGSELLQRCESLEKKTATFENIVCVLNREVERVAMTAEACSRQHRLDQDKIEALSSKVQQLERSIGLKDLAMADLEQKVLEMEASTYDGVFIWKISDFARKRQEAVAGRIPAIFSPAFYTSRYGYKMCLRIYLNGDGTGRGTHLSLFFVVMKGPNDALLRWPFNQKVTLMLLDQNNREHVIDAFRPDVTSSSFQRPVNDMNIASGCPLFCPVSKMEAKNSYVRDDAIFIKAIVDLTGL

B1: traf2_out_6_156_2412 (protein)
chain: MVEEILEKALEKVEELIKELAKASEEKKIAYISKIAGTAYRALQELREAGASLEEIEAFAEEFKKRTEELLKEAGLPEDTINLVLSALNAVFDVAIAEAK
B2: traf2_out_11_155_735 (protein)
chain: EEKQKLIQEMNDKIMELFEEARRRALEIARRAAERHPEHREEIEAAIEESKGFSYRSFILEMIRLFRELGLEEEAEELERLLEETQRKASKIVIETEKKL
B3: traf2_out_17_162_1539 (protein)
chain: SPTEERLEELERRLERLEEELKKLKEKSEKLDELSKEEISDLLVEVSELRREALRLAEELRRLAEETGSPRARELEERAERLAEELQRIANKIYKELEKK
B4: traf2_out_11_155_726 (protein)
chain: SKFKEAQNKIVDFNLEVGDELLKKVEEIIKEIEKEDPEVAKKLREVVEKYKKFSNRSAARAAIDLLREEGYEEYAERLEKALEEAQRKMSKKTQEIEKEL
B5: traf2_out_6_3_2520 (protein)
chain: MEESIRRDARTVLENMGITTAEQLKRLVEANVNAVKKLVSRPDVDEADLAGARSVLALTRAMVDVAAETLPDLTPEQVAEMKALIKEAEELVEKKRKELE
B6: traf2_out_6_3_2516 (protein)
chain: MEESIRKDAETVLENMGITTAEQLKRLVKAEVNAVKKLVSRKDVDEADLAGAESVLNLTRAMVEVAYEKLPDLTEEQKKEMLALIKEAEELVKKKRKELE
B7: traf2_out_18_3_1943 (protein)
chain: KEEELKKISEEIDKIIDEVTARAREELDRLLAEHPELAAEAEALRADLDAGAGPFGILDELARLWERAGAADEAAAARAFLREKRKKLQELVDKYEELRK
B8: traf2_out_13_95_1132 (protein)
chain: SAETAKKIMEIADKMLDEILAILEELLKKAEAAGVGVEEIQKAIHLAEHHSVNEAIHLLRELAKKHPEFKAELEAAIAKIEAIREKAGREVAKILKEAAE
B9: traf2_out_1_27_1022 (protein)
chain: SDEEFTRLIRETDRKIAEVDLEEQKKVVKEALKEAAKWGLGDARMLARTLVASQNDEERQEAIKEASLEAFKELGAPEEVIEELERVFNSIIERKKKVLA
B10: traf2_out_18_167_1872 (protein)
chain: SAELKKKREELTDELVRYSTIRRALLLILEALKRSREEARRLLEEYVEKYPDSEVLREALEVFETKSDEEFRKFLEEKAEELQKEANEKYKELEELEKEE
B11: traf2_out_11_155_669 (protein)
chain: EEKQKLNNELVNELTKVSDELKEKVIKILKEAAEKHPEHKEEIEKVIESSKTLSGTSFARKAAQLFKELGLEEEAKKVEELLEEAQKKMNEIYKKYEKKL
B12: traf2_out_17_178_1674 (protein)
chain: DKAAKRAEISALTDELIDLTEDTGTKLLALAEAEGTLTPEELALLRAALRSSSANTLLAVAEKLAPKLKTKAEAEALLKDFKEKKKELSKKIAEAYKEYE
B13: traf2_out_14_149_1231 (protein)
chain: SEEAKLLAAAAELTEKIAKTLEEVLKLLKEGKLEEAKKLLKESIEELEKESKKKGVTPSQLFQLEDLLELLEKDPEAAKKFAEEALARAKENADTLKEMA
B14: traf2_out_11_169_779 (protein)
chain: EEAEKNRKINDFALELNDKAKEKLKEEALKLAKEAGLDEEEIKKIFEENKNKSLSAVAAALIKYFESKGKEEEAAKVLEKYEELKDEINKKSSEFIKSLE
B15: traf2_out_1_158_912 (protein)
chain: DTKKKLMLSSVELVVKDAVESARENGDEETAKAIEELGEKIIELVKKLAIEEGKSVEEVIEEIDKLAAEFKAKADPETAAAIERLTRRVKSALRQVEKLM
B16: traf2_out_18_5_1953 (protein)
chain: SREEELKEALKSAERILSKKPEIEAEAKKLGVEELYKKAVEDFTRALENGEDLAKISTKHAEELAKKIGDPEKAEDLTYEIRRYVSAEYAKEVLEEMLKA
B17: traf2_out_20_8_2269 (protein)
chain: MSMEEKLARAADLILDAKDLVRAVIREVLADERAPAIAAEAAAAISVSVSADDTDADILLRIRERATEALTRLAERTGDPRLEEARARVAAALDAAAAAA
B18: traf2_out_6_156_2453 (protein)
chain: AAEAILERTEKEIEEGIKALAAAPEERKIAEINRIAGAFYRGLQALRAAGASLEELRAAAERLLETAEKKAKEAGLDERTRNLLLASLRAVADVALAAAA
B19: traf2_out_17_162_1558 (protein)
chain: SEIEKRWEKLKEELKELEKRVEALEKRLERLAELTPEEIRDLLVEASEVKRRALELAEEAEKLKEKIGEEEAQKLIDEANEIAERAQRIANTLYKALEKK
B20: traf2_out_18_167_1847 (protein)
chain: EEEIRKRREELSDRLVELSEVKRAARLALQALETDPSKVPAALAALREKAASIPELQPLVDAAEAALAAGDREGLRATLEKLIEKAQKLMNEVLKEYEAL
B21: traf2_out_6_156_2450 (protein)
chain: MIEEIFEKAVKEIEELIKKLAAAPESKKIAYINKIAGTFYKALQELRESGASLEEIEEFVERLLKKAEELANEAGLDEDTKNLLLSTLSAVGEVAIANAK
B22: traf2_out_17_162_1507 (protein)
chain: SPLEELRRRIEEELEELRRELERLEKKMENLKSMSKEELSDLLVEASEAKARALRLAELVREHREELGEEEAERLIREAEEIAERLQRIANEAYKELLKK
B23: traf2_out_3_89_2301 (protein)
chain: AAAEAAKIEAARARAERYARGFRKSARFVAKQMIADGMSLDTLRGVLEAARNALVEVFREELKEQGLSEETIEELVKELTEELEKIVEEILEEAEKKRAE
B24: traf2_out_13_95_1141 (protein)
chain: SAEVAAKINAIADRLLAEKDAILDELEAQLKAAGLLTPELRAALEAAKRSSISTAIHRLRELAERYPEARAALEAAIARLEALRREAGREVAEILKEEKE
B25: traf2_out_20_3_2084 (protein)
chain: KELEEEYKKHLEKAEKLLKEAAKLADPETAKKLEELIKRLKKSEELPYSDRLVVLSEVRREVLLLAQEAKAAGNEELAKILEEAAEEINRAMNLLMKMIE
B26: traf2_out_3_77_2274 (protein)
chain: SMKKEEIREKLDEATTLAIASLAVNAINNPEKAEEFREMARIVHRARAIAKEKGKEEELLPLIEEAKEAADKLNEGDESALEKLKEIVKKIGELAEKWEK
B27: traf2_out_17_60_1763 (protein)
chain: GPEEEKEELKREARRAIEEARRLVEEVRAKLAAGTLTASEAMDWLVELTEKRRELERLLEEAEKKGEEMEELKRELERAIEEVRRTMNEVGKHLLELLEA
B28: traf2_out_20_3_2204 (protein)
chain: SELEEELEKRLDAAEKLLKEAQKLADPETAKTLDALIARLKASRELSYDDRLVTLSAIRAEVLALAQAAKAAGNAELAAVLEAAADELQKAMNLVYKIIE
B29: traf2_out_17_162_1540 (protein)
chain: SETEEELRRLREELEELEEELRRLEEISKNLETLSKEELTDLLVEASELRRRALELAERLRRLEEETGSEEARRLRERAEEIAERLQRIANEIYKELEKK

For the assay, the target named is T1, TRAF2, Q12933. Kind of assay: median log2 fold change of GCK-ALFA target abundance (FLAG IP / Myc IP barcode read proportion) (log2 ratio); each designed protein is fused to an ALFA-tag nanobody in HEK293 cells to bring the named protein to FLAG-tagged glucokinase (GCK); Myc marks an untargeted standard; higher = target protein stabilised (more abundant). Conditions: target protein: 3xFLAG-MCP-GCK-ALFA reporter; HEK293 landing pad (RPLP). The method, then:
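LABEL-seq trans screen in HEK293 landing-pad cells. Each de novo designed 100-aa effector handle, binding the indicated effector (E3 ligase, DUB or autophagy protein), is fused to a constant NbALFA target handle and induced with 2 ug/mL doxycycline. A FLAG-MCP-GCK-ALFA target and a Myc-MCP standard reporter were transfected, and after 48 h circRNA barcodes were recovered by anti-FLAG and anti-Myc IP and sequenced. The value is the median across barcodes (at least 3 per design) of log2(FLAG/Myc read-proportion ratio), with the two transfection replicates pooled. Negative values mean degradation and positive values mean stabilisation of the target.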
Consider B1, for which the “median log2 fold change” value amounted to 0.261.

As for B2, the “median log2 fold change” value was -0.138.

Regarding B3, the “median log2 fold change” value amounted to 0.204. Consider B4, for which the “median log2 fold change” value stood at 0.469. The result for B5 reads -0.989; that for B6, -0.56; that for B7, 0.0947.

Regarding B8, the “median log2 fold change” value is -0.315.

Take B9: the “median log2 fold change” value was found to be 0.214.

Consider B10, for which the “median log2 fold change” value came to 0.106. To B11 belongs 0.305; to B12, 0.0887; to B13, 0.24. The result for B14 reads 0.368.

Consider B15, for which the “median log2 fold change” value turned out to be 0.0872.

Turning to B16, the “median log2 fold change” value was -0.0294.

Consider B17, for which the “median log2 fold change” value turned out to be 0.0236. To B18 belongs -0.00113; to B19, 0.297; to B20, 0.224.

Consider B21, for which the “median log2 fold change” value stood at 0.00905. The result for B22 reads 0.373; that for B23, -0.974. The result for B24 reads -0.98; that for B25, 0.118. In the case of B26, the “median log2 fold change” value is 0.354. To B27 belongs -0.0301; to B28, -0.756. To B29 belongs 0.402.
